Mtb hypoxia inh – inhibitors of hypoxia-regulated fluorescent reporter in Mycobacterium tuberculosis | M. tuberculosis hypoxia-regulated fluorescent reporter, fluorescence | fluorescence inhibition, % (no concentration beside the values) | 0.1% of 300,000 active; in the data active = fluorescence inhibition mostly above about 23%, no sharp cut-off; inactive = mostly below about 17%
Sa RN4220 lethal – S. aureus RN4220 growth inhibition; OD600, 16 h; inhibition, % (concentration not given with the values); 0.33% of 330,000 active; in the data active = inhibition above about 85%
ugtP null kill – compounds lethal to S. aureus RN4220 ugtP deletion mutant | 0.54% of 330,000 active | OD600 growth, 16 h | growth inhibition, % (no concentration beside the values) | AID 1259309; in the data active = growth inhibition above about 68%
SSB-PriA inh – inhibitors of Klebsiella pneumoniae PriA binding to SSB C-terminal tail; AlphaScreen SSBct-PriA binding, biotinylated peptide; inhibition, % at 33 µM; 0.6% of 430,000 active; in the data active = inhibition mostly above about 37%, no sharp cut-off; inactive = mostly below about 20%
Numbers stand for hits; - = inactive; . = not tested or not shown; ! = not active in a repeat. Shown are actives, neighbours in structure and some others; about 1.1% of the full set was active somewhere.

SMILES | Mtb hypoxia inh | Sa RN4220 lethal | ugtP null kill | SSB-PriA inh
COc1cc(NC(=O)c2ccc([N+](=O)[O-])o2)ccc1NC(=O)c1cccs1 | - | 99.9 | 100.0 | -
N#Cc1nccnc1O[C@H]1CCCN(C(=O)COc2ccccc2F)C1 | . | . | . | -
COc1ccc(/C=C/C(=O)OCC(=O)NC2CC2)c(OC)c1 | - | - | - | -
O=C(Cc1csc(Nc2ccc(F)cc2)n1)NCC1CCCCC1 | . | . | . | -
O=C(Nc1ccc([N+](=O)[O-])cc1)Nc1ccc2c3c(cccc13)CC2 | . | . | . | 38.0
O=C(Nc1c(C(=O)Nc2ccc3c(c2)OCCO3)oc2ccccc12)c1cccc(C(F)(F)F)c1 | . | . | . | -
Cc1cc(C)cc(-n2ccnc2SCC(=O)Nc2ccc3c(c2)OCCO3)c1 | . | - | - | 45!
O=C(Nc1nc(-c2ccccn2)cs1)c1ccc(F)c(S(=O)(=O)N2CCOCC2)c1 | - | - | - | 45
Cc1ccc(C(=O)Nc2nc(-c3ccccn3)cs2)cc1S(=O)(=O)N1CCCCC1 | . | . | . | 65
Cc1cc(S(=O)(=O)C(CNC(=O)Oc2ccccc2)c2ccco2)ccc1F (configuration not stated) | . | . | . | -
O=C(Nc1nnc(C2CCCO2)s1)c1ccccn1 (configuration not stated) | . | . | . | 110.0
O=[N+]([O-])c1cc(Cl)ccc1Nc1ccccc1 | - | - | - | 89
COc1ccc(OC)c(-c2cc(C(=O)NCc3cc(-c4ccco4)n(C)n3)n(C)n2)c1 | . | . | . | -
CCOc1ccccc1NC(=O)c1ccc2c(c1)C(=O)N(CC)C2=O | - | - | - | 100.5
c1ccc(Nc2ccccn2)cc1 | - | - | - | -
Cc1ccc(OCCCC(=O)Nc2ccc3c(c2)OCO3)c(C)c1 | . | . | . | 36.0
Cc1c2ccncc2c(C)c2c1[nH]c1ccccc12 | 60 | 98 | 100 | -
COc1ccc(-c2csc(NC(=O)c3ccccc3NS(=O)(=O)c3ccc(F)c(F)c3)n2)cc1 | - | 89.3 | - | -
Cn1cc(S(=O)(=O)N(Cc2cccn2C)C2CC2)cn1 | . | . | . | -
CC(C)Nc1ccc(Nc2ccnc3cc4ccccc4cc23)cc1 | . | - | - | 97
O=c1cccnn1CCCNS(=O)(=O)c1cc(C(F)(F)F)ccc1Cl | . | . | . | -
COc1ccc(N2CC(C(=O)NN=Cc3ccc([N+](=O)[O-])cc3)CC2=O)cc1 (configuration not stated) | - | - | - | -
c1ccc2[nH]c(C3CCCNC3)nc2c1 (configuration not stated) | . | . | . | -
CCCOc1ccc(S(=O)(=O)Nc2ccc3c(c2)CC(=O)N3)cc1C | . | . | . | -
Oc1ccccc1NCC(O)Cn1ccc2ccccc21 (configuration not stated) | - | - | - | 59.1
SMILES | Mtb hypoxia inh | Sa RN4220 lethal | ugtP null kill | SSB-PriA inh
Cc1cc(C)c2nc(N(CCn3cccn3)C(=O)c3ccc4c(c3)OCCO4)sc2c1 | . | . | . | -
Cn1cnnc1S(=O)(=O)C1CCN(C(=O)CCn2cnc3ccccc3c2=O)CC1 | . | . | . | -
O=c1cccnn1CCNS(=O)(=O)c1cc(C(F)(F)F)cc(C(F)(F)F)c1 | . | . | . | 38.0
Cc1ccc(C)c(CSC2=NCCN2C(=O)c2ccccc2C(F)(F)F)c1 | . | . | . | -
CCCCCCCCCCCCCCCCSCc1ccc(O)c2ncccc12 | . | . | . | 59
CC(=O)N1CCc2ccc(NC(=O)Cc3ccc(-c4ccccc4)cc3)cc2C1 | . | . | . | -
Cc1ccc(S(=O)(=O)N2C(c3ccc(Cl)c(Cl)c3)CC=C(C(=O)O)C2c2ccc(Cl)cc2)cc1 (configuration not stated) | - | - | 90.2 | .
CCN1CCN(Cc2ccc(NC(=O)c3cc(NC(=O)c4cc(-c5ccc(OC)cc5)n[nH]4)cc(OC)c3)cc2C(F)(F)F)CC1 | - | - | - | -
CCC(=O)N1CCN(c2ccc(Cl)cc2NC(=O)c2ccc([N+](=O)[O-])o2)CC1 | - | - | - | -
O=C(Nc1ccc(Nc2ccc(-n3cccn3)nn2)cc1)c1ccco1 | . | . | . | 89.0
CCC(C)C1CN(C(C)CN2CCCC2CN2C(N)=NCC2Cc2ccccc2)C(=N)N1CCc1ccc(Cl)c(Cl)c1 (configuration not stated) | . | 99.9 | 97.6 | .
CCn1c(C)c(C(C)=O)c(N2CCN(c3ccccc3)CC2)nc1=S | . | - | - | -
Cc1ccccc1CC(=O)Nc1cc(N2CCCC2)ncn1 | . | . | . | -
O=C(Nc1nnc(C2CCCCC2)s1)c1cccs1 | - | - | - | -
O=C(/C=C/c1ccc(F)cc1)NC(=S)NNC(=O)c1cnccn1 | - | - | - | 39.6
Cc1cc(C)cc(-n2cc(C(=O)N3CCC(NC(=O)c4cccs4)CC3)nn2)c1 | . | . | . | -
Cc1csc2ncc(C(=O)Nc3nc(-c4ccccn4)cs3)c(=O)n12 | . | . | . | -
O=C(NCc1cccnc1-c1ccsc1)c1ccc(F)cc1Cl | . | . | . | -
Cc1cc(C(F)(F)F)nc(CCNC(=O)Nc2ccc3c(c2)OCO3)n1 | . | . | . | 44
O=C(Nc1nnc(SCc2ccc(F)cc2)s1)c1ccccn1 | - | 98.4 | 98.9 | 78.3
CCc1ccc(O)c2ncccc12 | . | . | . | -
CS(=O)(=O)c1ccc(C(O)C(CO)NC(=O)C(Cl)Cl)cc1 (configuration not stated) | 79.9 | - | - | .
COCC(=O)Nc1ccc(Nc2ccc(C)nn2)cc1 | . | . | . | -
Cc1ccc(S(=O)(=O)Nc2ccc3c(c2)OCC(C)(C)C(=O)N3)cc1C | . | . | . | -
O=C(Nc1nc(CSCc2ccc(F)cc2)cs1)c1cc(=O)c2ccccc2o1 | . | . | . | -
SMILES | Mtb hypoxia inh | Sa RN4220 lethal | ugtP null kill | SSB-PriA inh
COc1ccccc1N1CCN(CCNS(=O)(=O)c2cccc(Cl)c2)CC1 | . | . | . | -
COc1ccc(Cl)cc1NC(=O)C(C)OC(=O)Cn1cc(C(F)(F)F)ccc1=O (configuration not stated) | 27 | - | - | -
COc1ccccc1OCC(=O)Nc1cc(C)nn1-c1nc2c(cnn2-c2cccc(C)c2C)c(=O)[nH]1 | . | . | . | 42.0
CC(C)(C)C1=Nn2c(nnc2-c2ccccc2F)SC1 | - | - | - | -
Clc1ccc2c(NN=Cc3cccc(Br)c3)ccnc2c1 | - | 100.6 | 100.7 | -
Cc1ccccc1OCC(O)CN1CCN(CCN2C(=O)c3cccc4cccc(c34)C2=O)CC1 (configuration not stated) | - | - | - | -
COc1ccc(S(=O)(=O)N2CCc3ccccc3C2)cc1C(C)(C)C | . | . | . | -
Oc1ccc(Cc2ccc(O)c3ncccc23)c2cccnc12 | . | . | . | 72
COc1ccc(C(=O)c2ccc(Br)cc2)c2ccccc12 | - | - | - | -
O=C(O)CCCCCN1C(=O)/C(=C/c2cn(-c3ccccc3)nc2-c2cccs2)SC1=S | - | - | - | -
Cc1cc(N2CCN(c3ccc([N+](=O)[O-])c4cccnc34)CC2)c2ccccc2n1 | - | - | - | -
CC(=O)c1c(N2CCN(C)CC2)[nH]c(-c2ccccc2)nc1=S | . | - | - | 46.2
O=C(Cc1ccc(F)cc1)Nc1nnc(-c2ccc(Cl)cc2Cl)s1 | . | . | . | -
COc1cnc(-c2ccccn2)nc1Oc1ccc(F)cc1F | - | - | - | 53
O=C(Cn1cnc2ccccc2c1=O)Nc1cnn([C@H]2CCOC2)c1 | . | . | . | -
Nc1c(Cl)cc(C2=NCCn3nc4cc([N+](=O)[O-])ccc4c32)cc1Cl | . | . | . | -
CN(C)CCCN(C(=O)c1ccc(C(=O)c2ccccc2)cc1)c1nc2cc3c(cc2s1)OCO3 | - | - | - | 44
Clc1cc2c(c3ncccc13)OCN(CCCN1CCOCC1)C2 | . | . | . | 105.0
O=C(Nc1cc(C(F)(F)F)ccc1Cl)c1cc2n(n1)CCCO2 | . | . | . | -
CCOC(=O)N1CCC[C@H](Cc2nc(-c3ccsc3)no2)C1 | . | . | . | -
